According to the supplement of paper PMC6555819:

Columns and labels:
Test in all cases: PBM binding z-score (relative to random genomic background probes); higher = stronger binding; sequences stand for … in GC…GCGATTGACAGCGTAGAATGAAGG
[1] = system: FXR:RXRa (NR concentration 270 nM, RXRa partner concentration 90 nM)
Procedure, shortened: (§1)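 Antibodies against each partner of ligand-free nuclear receptor dimers (one per run) detected binding on custom Agilent 4×180K protein-binding microarrays after 1 h incubation. The double-stranded probes had 34-nt variable regions carrying direct-repeat seeds, single-nucleotide variants, half-site ablations and random human genomic background sequences. Binding z-scores, from regression-normalized fluorescence, use the random background probes as reference.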

[2] = system: LXRa:RXRa (NR concentration 270 nM, RXRa partner concentration 90 nM)
Procedure, shortened: as §1

[3] = system: LXRa homodimer (NR concentration 270 nM)
Procedure, shortened: as §1

[4] = system: LXRb:RXRa (NR concentration 270 nM, RXRa partner concentration 90 nM)
Procedure, shortened: as §1

[5] = system: LXRb homodimer (NR concentration 270 nM)
Procedure, shortened: as §1

[6] = system: PPARa:RXRa (NR concentration 270 nM, RXRa partner concentration 90 nM)
Procedure, shortened: as §1

[7] = system: PPARg:RXRa (NR concentration 180 nM, RXRa partner concentration 90 nM)
Procedure, shortened: as §1

[8] = system: PPARg:RXRa 270nM:90nM, anti-RXR (NR concentration 270 nM, RXRa partner concentration 90 nM)
Procedure, shortened: as §1

[9] = system: PPARg:RXRa 30nM:10nM, anti-RXR (NR concentration 30 nM, RXRa partner concentration 10 nM)
Procedure, shortened: as §1

[10] = system: PPARg:RXRa 90nM:30nM, anti-RXR (NR concentration 90 nM, RXRa partner concentration 30 nM)
Procedure, shortened: as §1

Row | Sequence | PBM binding z-score [1] | PBM binding z-score [2] | PBM binding z-score [3] | PBM binding z-score [4] | PBM binding z-score [5] | PBM binding z-score [6] | PBM binding z-score [7] | PBM binding z-score [8] | PBM binding z-score [9] | PBM binding z-score [10]
1 | TCTCGGAGGACACGCAGGTCAGAGCTTTCCAGAG | 0.587 | 0.453 | -0.198 | 0.321 | -1.1 | 1.22 | -0.00527 | 0.98 | 1.99 | 1.12
2 | AATACAGGGTCTCTAGGCCAGAGTAGGTACGAAT | -0.207 | -0.38 | -0.356 | -0.392 | -0.462 | -0.078 | 0.645 | 0.0123 | -0.245 | -0.282
3 | CCGAGTAGGTTATGGGGAATTCAGGCAACGGTGA | 0.109 | 0.544 | 0.111 | 0.918 | 0.311 | 1.23 | 1.46 | 2.43 | 0.671 | 1.48
4 | CCTACTGGGCCATCAGTTCATTGATATCAACGTT | 0.0577 | -0.0476 | 0.218 | 0.257 | -0.567 | 1.11 | 1.34 | 2.19 | 0.638 | 1.48
5 | CCAGACAGGTGAGAAGGTACCTCAGCCTCGATTA | -0.184 | -0.333 | -0.205 | -0.357 | -0.562 | 0.192 | 0.408 | 0.244 | -0.397 | -0.0819
6 | CTACCAAGGTGAAGAAGGTCGTTGATTACTATTC | 0.613 | 0.547 | 0.132 | 1.33 | -0.664 | 1.95 | 0.281 | 0.572 | -0.116 | 0.36
7 | TTACCAAGATGAAAGGTCGTTGATGCACGCCTTG | 1.32 | 1.82 | 0.225 | 1.6 | -0.121 | 3.04 | 3.53 | 5.28 | 3.89 | 5.86
8 | AGAGCGAGGGCAATGAGTTGATAGCACGGGTGGC | -0.116 | -0.109 | -0.331 | -0.283 | -0.845 | 0.406 | 0.562 | -0.152 | -0.57 | -0.736
9 | CCTCGGAGGACAGGAGGTCAGAGCTGTCCGCTTT | 1.56 | 1.79 | 0.686 | 1.2 | -0.929 | 1.96 | -0.08 | 0.65 | -0.913 | -0.13
10 | AGAATGAGGTTATACGCAGATCAGGGAAGAAAGT | 2.11 | 2.13 | -0.247 | 1.68 | -0.102 | 3.39 | 1.58 | 2.01 | 0.827 | 1.45
11 | AGAACGAGGGCAATGTGTTGATAGCACGGGTGGC | 0.748 | 0.456 | -0.316 | 0.0585 | -0.324 | 1.47 | 1.55 | 1.19 | 0.0423 | 0.712
12 | ATATGTAGGTTATCGGGTCATTCAGTTTGCGCAT | 2.98 | 3.41 | 2.11 | 3.16 | 1.34 | 4.62 | 6.73 | 6.32 | 3.96 | 5.64
13 | GCTTGTAGATCAAGGTCAAGAAAGACTAAGCTAA | 3.17 | 3.25 | 0.618 | 3.02 | 0.0549 | 3.91 | 1.86 | 3.04 | 0.697 | 2.12
14 | TTAATGAGGTTAAAGATCAGGGAACGTGGCGTCG | 3.44 | 3.14 | 0.612 | 2.28 | 0.716 | 5.01 | 6.53 | 7.02 | 6.34 | 7.88
15 | AGAATGAGGTTATTAAGATCATGGAATTGCGGTC | 1.63 | 1.62 | 0.0389 | 1.29 | -0.00587 | 2.75 | 1.91 | 2.37 | 0.464 | 1.49
16 | CCTACTGGGCCTTTCAGAGGTCATTGATCATATG | 2.73 | 4.97 | 8.02 | 3.71 | 0.477 | 3.35 | 0.785 | 2.22 | 0.333 | 1.2
17 | GCTAGCAGGTCATTTGGGTCACTCAATGACGGGC | 5.14 | 3.76 | 2.34 | 3.32 | 0.927 | 4.37 | 3.89 | 4.06 | 1.29 | 2.66
18 | TCTTGTAGATCAACAGGTTAAGAAAGCTGGCCAA | 0.41 | 0.634 | -0.164 | 0.757 | -0.124 | 1.33 | 0.000535 | 1.83 | 2.88 | 2.37
19 | TCTAGTTGGTCAAAGGTCACACAATCGAAATGCG | 5.53 | 5.9 | 3.73 | 5.66 | 2.13 | 6.6 | 11.8 | 9.87 | 11.7 | 11.4
20 | CAAACTAGGTCAAAGGTCACAGTCGAGCCAACCA | 8.05 | 6.81 | 4.49 | 7.06 | 2.03 | 7.83 | 13.8 | 11.1 | 13.2 | 13.2
21 | GCTCGGAGGACAAGGTCAGAGCGTTGTCCGTAGA | 2.18 | 1.74 | -0.229 | 1.46 | -0.608 | 2.61 | 0.378 | 1.37 | -0.49 | 0.635
22 | ACTATTAGTTGAGACCAGGGCAACCGATAGGTTG | 0.433 | -0.242 | -0.0882 | -0.177 | 0.0937 | 0.067 | 0.508 | 0.263 | 0.00186 | -0.189
23 | TCGAGTAGGTTACCAATGGGGCCTTCAGCTTTCT | -0.184 | 0.128 | -0.933 | -0.0136 | -1.01 | 0.918 | -0.264 | 0.957 | 0.922 | 0.958
